Results taken from the supplement of paper PMC10849652.
Of roughly 7,900 targets only a part is listed; those with a hit were picked by preference. About 0.6% of all pairs of compound and target were hits.

How the values were obtained:
Test in all cases: log2 fold change, soluble protein after heating vs DMSO (PISA); higher = thermal stabilisation; K562 cells, 10 uM, 30 min; active = over 0.2 and 3.5 SD of the protein, either way, in both replicates (recomputed)
IRAK-1-4 Inhibitor I = compound: C1COCCN1CCN2C3=CC=CC=C3N=C2NC(=O)C4=CC(=CC=C4)[N+](=O)[O-] [IRAK-1-4 Inhibitor I]
Procedure, shortened: (§1)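 Quantification of soluble protein used TMTpro 16plex LC-MS/MS, with channel sums equalised. Samples were the supernatant after 21,000xg for 90 min of pooled aliquots from K562 cells (2×10^6 cells/mL) treated with 10 μM compound for 30 min, heated for 3 min over 48°C-58°C, and extracted in PBS with 0.5% NP-40 at 4°C. Values, from duplicates, describe thermal stability against control samples on a log2 fold-change scale.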

ibrutinib = compound: C=CC(=O)N1CCC[C@@H](n2nc(-c3ccc(Oc4ccccc4)cc3)c3c(N)ncnc32)C1 [ibrutinib]
Procedure, shortened: as §1

[1] = compound: CC(=O)c1cnc2ccc(-c3cc(Cl)c(O)c(Cl)c3)nc2c1N[C@H]1CC[C@H](CN(C)C)CC1
Procedure, shortened: as §1

ralimetinib = compound: CC(C)(C)Cn1c(N)nc2ccc(-c3[nH]c(C(C)(C)C)nc3-c3ccc(F)cc3)nc21 [ralimetinib]
Procedure, shortened: as §1

[2] = compound: CC(C)(O)CC(=O)NCCn1ccc2ncnc(Nc3ccc(Oc4cccc(C(F)(F)F)c4)c(Cl)c3)c21
Procedure, shortened: as §1

[3] = compound: CC(C)C1=C2N=C(C=C(N2N=C1)NCC3=CC=CC=C3)NCCCCCCN
Procedure, shortened: as §1

[4] = compound: CC(C)C[C@@H](C=O)NC(=O)[C@H](CC(C)C)NC(=O)[C@H](CC(C)C)NC(=O)OCc1ccccc1
Procedure, shortened: as §1

pinometostat = compound: CC(C)N(C[C@H]1O[C@@H](n2cnc3c(N)ncnc32)[C@H](O)[C@@H]1O)[C@H]1C[C@@H](CCc2nc3cc(C(C)(C)C)ccc3[nH]2)C1 [pinometostat]
Procedure, shortened: as §1

[5] = compound: CC1=C(C(CC(=O)N1)C2=CC=C(C=C2)C(F)(F)F)C(=O)NC3=C(C=C4C(=C3)C=NN4)F
Procedure, shortened: as §1

[6] = compound: CC1=C(C2=C(C=C1)C(=O)C3=CC=CC=C3N2CCCN)C
Procedure, shortened: as §1

[7] = compound: CC1=C(C=C(C=C1)NC(=O)C2=CC(=CC=C2)C(C)(C)C#N)NC3=CC4=C(C=C3)N=CN(C4=O)C
Procedure, shortened: as §1

[8] = compound: CC1=C(C=C(C=C1)NC(=O)C2=CC(=CC=C2)N(C)C)NC(=O)C3=CC=C(C=C3)O
Procedure, shortened: as §1

[9] = compound: CC1=CC=C(C=C1)SC2=C3C=C(SC3=CN=C2)C(=O)N
Procedure, shortened: as §1

[10] = compound: CC1=NC(=CC=C1)C2=C(N=C(N2)C(C)(C)C)C3=CC4=NC=CN=C4C=C3
Procedure, shortened: as §1

Nexturastat A = compound: CCCCN(Cc1ccc(C(=O)NO)cc1)C(=O)Nc1ccccc1 [Nexturastat A]
Procedure, shortened: as §1

vemurafenib = compound: CCCS(=O)(=O)Nc1ccc(F)c(C(=O)c2c[nH]c3ncc(-c4ccc(Cl)cc4)cc23)c1F [vemurafenib]
Procedure, shortened: as §1

[11] = compound: CCCS(=O)(=O)Nc1ccc(F)c(C(=O)c2c[nH]c3ncc(Cl)cc23)c1F
Procedure, shortened: as §1

[12] = compound: CCCc1cc(C)[nH]c(=O)c1CNC(=O)c1cc(-c2ccnc(N3CCN(C)CC3)c2)cc2c1cnn2C(C)C
Procedure, shortened: as §1

givinostat = compound: CCN(CC)Cc1ccc2cc(COC(=O)Nc3ccc(C(=O)NO)cc3)ccc2c1 [givinostat]
Procedure, shortened: as §1

barasertib = compound: CCN(CCCOc1ccc2c(Nc3cc(CC(=O)Nc4cccc(F)c4)[nH]n3)ncnc2c1)CCOP(=O)(O)O [barasertib]
Procedure, shortened: as §1

Measured: log2 fold change

HIP1R (UniProt O75146)
Sequence of UniProt O75146 (O75146 whole entry, looked up): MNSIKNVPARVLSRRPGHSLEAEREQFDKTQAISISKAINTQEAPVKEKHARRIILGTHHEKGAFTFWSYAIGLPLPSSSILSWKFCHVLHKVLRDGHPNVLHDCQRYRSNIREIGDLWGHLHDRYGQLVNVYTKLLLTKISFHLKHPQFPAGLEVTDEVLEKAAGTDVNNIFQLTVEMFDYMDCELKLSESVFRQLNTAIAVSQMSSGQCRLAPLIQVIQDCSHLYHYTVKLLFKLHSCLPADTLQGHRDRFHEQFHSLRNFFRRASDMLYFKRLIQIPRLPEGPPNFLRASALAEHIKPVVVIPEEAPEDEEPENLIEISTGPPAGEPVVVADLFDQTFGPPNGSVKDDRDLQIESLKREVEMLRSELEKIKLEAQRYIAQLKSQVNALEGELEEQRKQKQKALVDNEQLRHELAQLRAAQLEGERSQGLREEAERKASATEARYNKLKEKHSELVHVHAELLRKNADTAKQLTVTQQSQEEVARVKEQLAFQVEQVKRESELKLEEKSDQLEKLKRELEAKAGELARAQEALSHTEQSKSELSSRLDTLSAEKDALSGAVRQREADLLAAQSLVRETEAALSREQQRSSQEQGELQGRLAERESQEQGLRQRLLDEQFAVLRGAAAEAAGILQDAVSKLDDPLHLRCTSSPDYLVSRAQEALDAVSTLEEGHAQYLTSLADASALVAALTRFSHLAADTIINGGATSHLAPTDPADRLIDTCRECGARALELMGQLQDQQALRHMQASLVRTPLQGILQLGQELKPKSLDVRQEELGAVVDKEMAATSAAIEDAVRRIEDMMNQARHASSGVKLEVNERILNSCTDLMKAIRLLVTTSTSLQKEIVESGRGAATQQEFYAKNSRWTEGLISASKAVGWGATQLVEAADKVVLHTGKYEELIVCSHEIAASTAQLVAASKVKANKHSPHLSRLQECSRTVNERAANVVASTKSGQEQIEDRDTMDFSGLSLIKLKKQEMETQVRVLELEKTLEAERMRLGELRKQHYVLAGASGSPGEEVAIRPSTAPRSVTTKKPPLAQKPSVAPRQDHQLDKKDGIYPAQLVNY
inactive: IRAK-1-4 Inhibitor I 0.029 | ibrutinib -0.027 | [1] -0.022 | ralimetinib 0.01 | [2] -0.034 | [3] -0.059 | [4] -0.003 | pinometostat 0 | [5] -0.004 | [6] 0.138 | [7] -0.028 | [8] -0.053 | [9] 0.003 | [10] -0.002 | Nexturastat A -0.047 | vemurafenib -0.026 | [11] 0.036 | [12] -0.006 | givinostat 0.059 | barasertib 0.041

FDXR isoform 7 (UniProt P22570)
active: [2] -0.27
inactive: IRAK-1-4 Inhibitor I 0.031 | ibrutinib 0.046 | [1] -0.086 | ralimetinib -0.015 | [3] -0.091 | [4] 0.015 | pinometostat -0.024 | [5] -0.033 | [6] 0.125 | [7] -0.011 | [8] -0.078 | [9] -0.039 | [10] 0.072 | Nexturastat A -0.07 | vemurafenib 0.02 | [11] 0.024 | [12] 0.059 | givinostat -0.021 | barasertib 0.035

GMEB1 (UniProt Q9Y692)
Sequence of UniProt Q9Y692 (Q9Y692 whole entry, looked up): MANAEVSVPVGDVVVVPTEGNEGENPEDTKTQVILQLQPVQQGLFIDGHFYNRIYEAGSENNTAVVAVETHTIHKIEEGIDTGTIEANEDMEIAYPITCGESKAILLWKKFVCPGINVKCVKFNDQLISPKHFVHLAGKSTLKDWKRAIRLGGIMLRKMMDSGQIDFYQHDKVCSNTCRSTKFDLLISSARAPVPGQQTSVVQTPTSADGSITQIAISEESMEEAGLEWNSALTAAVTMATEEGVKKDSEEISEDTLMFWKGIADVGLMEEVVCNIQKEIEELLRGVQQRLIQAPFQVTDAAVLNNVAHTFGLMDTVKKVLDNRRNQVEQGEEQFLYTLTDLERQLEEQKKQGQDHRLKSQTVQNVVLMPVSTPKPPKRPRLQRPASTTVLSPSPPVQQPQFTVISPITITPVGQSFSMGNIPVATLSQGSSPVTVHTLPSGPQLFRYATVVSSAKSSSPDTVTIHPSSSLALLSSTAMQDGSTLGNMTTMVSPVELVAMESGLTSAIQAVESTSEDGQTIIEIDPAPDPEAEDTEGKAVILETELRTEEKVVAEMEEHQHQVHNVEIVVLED
active: [6] -0.297
inactive: IRAK-1-4 Inhibitor I -0.033 | ibrutinib -0.031 | [1] -0.021 | ralimetinib 0.01 | [2] -0.039 | [3] -0.044 | [4] -0.031 | pinometostat 0.022 | [5] 0.011 | [7] 0.088 | [8] 0.041 | [9] 0.04 | [10] 0.014 | Nexturastat A -0.041 | vemurafenib -0.048 | [11] 0.154 | [12] 0.047 | givinostat 0.058 | barasertib 0.008

GTF3C5 isoform 3 (UniProt Q9Y5Q8)
Sequence of UniProt Q9Y5Q8 (Q9Y5Q8 whole entry, looked up): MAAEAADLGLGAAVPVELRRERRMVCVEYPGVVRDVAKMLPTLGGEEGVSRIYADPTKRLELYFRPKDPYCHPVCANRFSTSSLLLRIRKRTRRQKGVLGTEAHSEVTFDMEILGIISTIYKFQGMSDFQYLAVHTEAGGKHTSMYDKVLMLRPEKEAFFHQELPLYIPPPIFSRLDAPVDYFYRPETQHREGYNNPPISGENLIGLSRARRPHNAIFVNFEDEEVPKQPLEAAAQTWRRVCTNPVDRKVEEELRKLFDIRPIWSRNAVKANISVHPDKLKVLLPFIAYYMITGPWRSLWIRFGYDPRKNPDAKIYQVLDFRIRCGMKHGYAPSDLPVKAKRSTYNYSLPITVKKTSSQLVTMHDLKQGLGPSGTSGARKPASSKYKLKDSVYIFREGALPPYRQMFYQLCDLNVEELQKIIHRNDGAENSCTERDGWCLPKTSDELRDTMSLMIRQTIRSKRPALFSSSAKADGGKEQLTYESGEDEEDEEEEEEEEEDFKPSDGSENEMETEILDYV
inactive: IRAK-1-4 Inhibitor I -0.028 | ibrutinib 0.046 | [1] 0.047 | ralimetinib 0.01 | [2] -0.025 | [3] -0.293 | [4] 0.083 | pinometostat 0.109 | [5] 0.147 | [6] -0.171 | [7] 0.058 | [8] -0.022 | [9] 0.088 | [10] 0.007 | Nexturastat A 0.136 | vemurafenib 0.101 | [11] 0.056 | [12] 0.061 | givinostat 0.045 | barasertib 0.08

HIST2H3A (UniProt Q71DI3)
active: Nexturastat A 0.921
inactive: IRAK-1-4 Inhibitor I -0.269 | ibrutinib 0.081 | [1] -0.012 | ralimetinib 0.292 | [2] -0.021 | [3] -0.225 | [4] 0.18 | pinometostat 0.29 | [5] 0.002 | [6] 0.727 | [7] -0.1 | [8] -0.004 | [9] -0.119 | [10] -0.056 | vemurafenib -0.203 | [11] 0.592 | [12] 0.037 | givinostat 0.321 | barasertib -0.148

HADHB (UniProt P55084)
Sequence of UniProt P55084 (P55084 whole entry, looked up): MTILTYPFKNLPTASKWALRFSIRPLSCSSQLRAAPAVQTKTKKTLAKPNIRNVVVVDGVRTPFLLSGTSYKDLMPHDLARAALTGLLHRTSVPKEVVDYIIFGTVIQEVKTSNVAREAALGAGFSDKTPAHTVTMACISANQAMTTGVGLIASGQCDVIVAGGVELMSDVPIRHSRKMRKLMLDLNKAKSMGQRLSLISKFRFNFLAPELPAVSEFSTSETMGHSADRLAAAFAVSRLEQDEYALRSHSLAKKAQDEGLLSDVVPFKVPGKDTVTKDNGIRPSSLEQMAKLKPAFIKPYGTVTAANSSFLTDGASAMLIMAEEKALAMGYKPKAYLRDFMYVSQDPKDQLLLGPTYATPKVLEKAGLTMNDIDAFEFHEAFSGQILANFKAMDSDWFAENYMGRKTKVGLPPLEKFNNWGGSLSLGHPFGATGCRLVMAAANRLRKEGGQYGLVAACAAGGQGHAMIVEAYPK
inactive: IRAK-1-4 Inhibitor I -0.025 | ibrutinib 0.074 | [1] -0.326 | ralimetinib 0.068 | [2] -0.155 | [3] 0.37 | [4] -0.106 | pinometostat -0.05 | [5] -0.147 | [6] 0.104 | [7] 0.19 | [8] -0.248 | [9] -0.002 | [10] -0.012 | Nexturastat A -0.085 | vemurafenib -0.047 | [11] -0.042 | [12] 0.113 | givinostat 0.064 | barasertib 0

GCSH (UniProt P23434)
Sequence of UniProt P23434 (P23434 whole entry, looked up): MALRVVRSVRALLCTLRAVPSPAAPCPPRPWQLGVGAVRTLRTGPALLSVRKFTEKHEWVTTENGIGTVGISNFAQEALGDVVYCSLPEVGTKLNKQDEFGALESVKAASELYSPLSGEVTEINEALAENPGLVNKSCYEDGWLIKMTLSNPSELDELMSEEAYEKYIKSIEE
inactive: IRAK-1-4 Inhibitor I 0.027 | ibrutinib -0.002 | [1] 0.011 | ralimetinib -0.026 | [2] -0.031 | [3] -0.025 | [4] -0.049 | pinometostat -0.021 | [5] 0.029 | [6] 0.03 | [7] -0.024 | [8] 0.047 | [9] 0.279 | [10] 0.006 | Nexturastat A -0.06 | vemurafenib 0.079 | [11] -0.021 | [12] -0.139 | givinostat 0 | barasertib -0.095

HNRNPK isoform 2 (UniProt P61978)
inactive: IRAK-1-4 Inhibitor I -0.014 | ibrutinib -0.014 | [1] -0.161 | ralimetinib -0.054 | [2] -0.025 | [4] 0.003 | pinometostat -0.033 | [5] 0.005 | [6] -0.062 | [7] 0.034 | [8] 0.004 | [9] -0.003 | [10] 0.075 | Nexturastat A 0.022 | vemurafenib 0.048 | [11] 0.048 | [12] -0.031 | givinostat 0.063 | barasertib 0.024
active: [3] -0.283

IGF2BP2 (UniProt Q9Y6M1)
Sequence of UniProt Q9Y6M1 (Q9Y6M1 whole entry, looked up): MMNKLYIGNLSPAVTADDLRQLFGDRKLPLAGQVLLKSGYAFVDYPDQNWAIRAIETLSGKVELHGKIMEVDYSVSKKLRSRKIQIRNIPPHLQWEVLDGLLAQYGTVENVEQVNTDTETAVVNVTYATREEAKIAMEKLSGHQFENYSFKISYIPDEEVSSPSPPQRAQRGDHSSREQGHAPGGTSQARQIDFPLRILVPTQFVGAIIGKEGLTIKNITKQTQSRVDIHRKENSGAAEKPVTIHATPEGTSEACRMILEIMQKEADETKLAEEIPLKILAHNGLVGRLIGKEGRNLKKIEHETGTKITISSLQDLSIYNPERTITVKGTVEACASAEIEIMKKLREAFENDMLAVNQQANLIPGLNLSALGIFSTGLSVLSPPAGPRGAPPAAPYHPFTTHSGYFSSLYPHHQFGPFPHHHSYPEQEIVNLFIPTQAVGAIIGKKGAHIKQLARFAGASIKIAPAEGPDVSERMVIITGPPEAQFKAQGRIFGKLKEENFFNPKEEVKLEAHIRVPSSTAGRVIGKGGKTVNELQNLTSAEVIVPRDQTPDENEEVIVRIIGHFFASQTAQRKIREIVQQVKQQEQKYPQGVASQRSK
inactive: IRAK-1-4 Inhibitor I -0.168 | ibrutinib 0.048 | [1] -0.011 | ralimetinib 0.209 | [2] 0.037 | [3] -0.249 | [4] 0.106 | pinometostat 0.477 | [5] 0.087 | [6] -0.054 | [7] 0.009 | [8] -0.001 | [9] -0.008 | [10] -0.094 | Nexturastat A 0.383 | vemurafenib 0.065 | [11] 0 | [12] -0.011 | givinostat 0.153 | barasertib -0.041

FDPS (UniProt P14324)
Sequence of UniProt P14324 (P14324 whole entry, looked up): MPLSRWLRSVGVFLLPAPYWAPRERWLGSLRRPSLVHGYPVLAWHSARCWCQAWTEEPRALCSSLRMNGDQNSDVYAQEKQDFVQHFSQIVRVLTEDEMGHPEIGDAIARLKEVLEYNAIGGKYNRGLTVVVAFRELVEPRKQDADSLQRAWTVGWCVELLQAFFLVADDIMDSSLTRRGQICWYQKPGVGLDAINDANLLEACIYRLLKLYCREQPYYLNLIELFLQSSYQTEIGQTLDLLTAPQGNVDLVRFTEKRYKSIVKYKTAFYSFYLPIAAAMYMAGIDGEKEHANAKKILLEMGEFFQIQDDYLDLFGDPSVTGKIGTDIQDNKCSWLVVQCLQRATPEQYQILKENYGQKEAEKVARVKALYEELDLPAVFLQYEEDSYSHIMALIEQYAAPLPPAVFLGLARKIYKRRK
inactive: IRAK-1-4 Inhibitor I -0.127 | ibrutinib -0.066 | [1] -0.096 | ralimetinib 0.048 | [2] -0.319 | [4] -0.028 | pinometostat 0.048 | [5] 0.007 | [6] 0.083 | [7] -0.061 | [8] -0.068 | [9] 0.109 | [10] -0.077 | Nexturastat A 0.068 | vemurafenib 0.034 | [11] -0.001 | [12] -0.005 | givinostat 0.156 | barasertib 0.081
active: [3] -0.63

GSTO1 (UniProt P78417)
Sequence of UniProt P78417 (P78417 whole entry, looked up): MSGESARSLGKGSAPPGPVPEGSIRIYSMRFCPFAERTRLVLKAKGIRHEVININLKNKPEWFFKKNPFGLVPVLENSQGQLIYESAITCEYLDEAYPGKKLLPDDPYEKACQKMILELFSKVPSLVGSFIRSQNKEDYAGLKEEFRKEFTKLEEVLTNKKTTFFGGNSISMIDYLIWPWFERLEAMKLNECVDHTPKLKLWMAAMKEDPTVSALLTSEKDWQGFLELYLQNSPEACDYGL
inactive: IRAK-1-4 Inhibitor I 0.073 | ibrutinib -0.029 | [1] 0.006 | ralimetinib 0.021 | [2] -0.029 | [3] 0.066 | [4] -0.045 | pinometostat -0.047 | [5] 0.021 | [6] 0.021 | [7] -0.031 | [8] 0.002 | [9] 0.03 | [10] 0.03 | Nexturastat A -0.121 | vemurafenib 0.02 | [11] 0.017 | [12] 0.15 | givinostat -0.043 | barasertib 0.016

HMOX2 (UniProt P30519)
Sequence of UniProt P30519 (P30519 whole entry, looked up): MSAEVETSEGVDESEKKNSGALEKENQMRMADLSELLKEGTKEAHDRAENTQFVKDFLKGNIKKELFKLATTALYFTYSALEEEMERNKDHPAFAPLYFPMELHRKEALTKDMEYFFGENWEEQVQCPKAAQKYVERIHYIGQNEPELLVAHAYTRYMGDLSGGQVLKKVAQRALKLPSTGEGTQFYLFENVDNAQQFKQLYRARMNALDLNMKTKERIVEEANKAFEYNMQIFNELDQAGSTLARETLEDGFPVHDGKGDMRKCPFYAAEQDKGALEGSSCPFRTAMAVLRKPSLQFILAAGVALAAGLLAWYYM
inactive: IRAK-1-4 Inhibitor I -0.061 | ibrutinib -0.035 | [1] -0.092 | ralimetinib 0.081 | [2] 0.031 | [3] 0.08 | [4] 0.028 | pinometostat 0 | [5] -0.016 | [6] 0.012 | [7] 0 | [8] -0.06 | [9] 0.036 | [10] -0.019 | Nexturastat A -0.023 | vemurafenib 0.034 | [11] 0.012 | [12] 0.097 | givinostat 0.015 | barasertib 0.042

HMG20A (UniProt Q9NP66)
Sequence of UniProt Q9NP66 (Q9NP66 whole entry, looked up): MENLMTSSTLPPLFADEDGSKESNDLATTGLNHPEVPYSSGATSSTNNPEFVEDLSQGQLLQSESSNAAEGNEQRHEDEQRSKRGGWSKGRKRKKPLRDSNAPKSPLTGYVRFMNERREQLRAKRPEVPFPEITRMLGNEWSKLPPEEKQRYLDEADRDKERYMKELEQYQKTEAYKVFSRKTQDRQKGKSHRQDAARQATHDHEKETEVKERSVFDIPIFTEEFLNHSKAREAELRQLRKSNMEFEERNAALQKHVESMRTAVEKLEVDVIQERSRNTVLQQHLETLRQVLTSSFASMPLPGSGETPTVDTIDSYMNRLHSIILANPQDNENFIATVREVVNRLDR
inactive: IRAK-1-4 Inhibitor I -0.05 | ibrutinib 0.043 | [1] -0.015 | ralimetinib 0.275 | [2] 0.062 | [3] 0.043 | [4] -0.405 | pinometostat 0.026 | [5] -0.008 | [6] 0.007 | [7] -0.051 | [8] -0.009 | [9] -0.153 | [10] -0.016 | Nexturastat A 0.033 | vemurafenib 0.027 | [11] 0.016 | [12] 0.149 | givinostat 0.03 | barasertib 0.024

HRAS (UniProt P01112)
Sequence of UniProt P01112 (P01112 whole entry, looked up): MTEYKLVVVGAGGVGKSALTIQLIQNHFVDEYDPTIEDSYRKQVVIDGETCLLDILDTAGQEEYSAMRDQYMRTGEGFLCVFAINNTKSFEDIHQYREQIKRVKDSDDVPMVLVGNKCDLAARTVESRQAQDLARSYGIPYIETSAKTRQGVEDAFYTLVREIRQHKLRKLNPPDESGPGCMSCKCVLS
inactive: IRAK-1-4 Inhibitor I 0.093 | ibrutinib 0.143 | [1] 0.065 | ralimetinib 0 | [2] -0.004 | [3] 0.047 | [4] 0.13 | pinometostat -0.059 | [5] -0.013 | [6] -0.121 | [7] -0.042 | [8] -0.065 | [9] -0.031 | [10] 0.096 | Nexturastat A 0.147 | vemurafenib 0.064 | [11] -0.083 | [12] 0.089 | givinostat -0.065 | barasertib 0.063

FBXO3 (UniProt Q9UK99)
inactive: IRAK-1-4 Inhibitor I 0.038 | ibrutinib -0.003 | [1] -0.008 | ralimetinib 0.171 | [2] 0.021 | [3] -0.014 | [4] 0.031 | pinometostat 0 | [5] 0.014 | [6] -0.047 | [7] -0.042 | [8] -0.08 | [9] 0 | [10] -0.018 | Nexturastat A -0.043 | vemurafenib -0.089 | [11] -0.025 | [12] -0.057 | givinostat 0.049 | barasertib -0.043

HK2 (UniProt P52789)
active: [7] -0.257
inactive: IRAK-1-4 Inhibitor I -0.007 | ibrutinib -0.01 | [1] -0.096 | ralimetinib -0.037 | [2] -0.046 | [3] 0.096 | [4] -0.022 | pinometostat -0.001 | [5] 0.063 | [6] 0.034 | [8] -0.028 | [9] 0 | [10] 0.019 | Nexturastat A 0.017 | vemurafenib 0.003 | [11] 0.027 | [12] -0.041 | givinostat -0.016 | barasertib 0.051
